Screening results from PubChem BioAssay.
Many of the other results were omitted from the sample, so hits are more common in it than they were.
ERG-DNA inh: qHTS for Small Molecule Inhibitors of the ERG Ets/DNA interaction | fluorescence polarization, His-ERG Ets domain / labelled DNA | Potency, µM (series often up to 76.9 µM), inactives show at the highest dose FP activity, negative = inhibition, actives largely listed as inhibitors | 370,000 compounds, 0.028% hits | AID 624246, 2012; active means well fitted inhibition curve with a large enough effect in the polarisation, with a control signal flat; inconclusive means small, poorly fitted or top-dose-only effect, or effect the other way, or a change in a side signal; inactive means no such curve, though single readings can be large or run the other way; the % refers to the polarisation;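 further: polarization taken with two DNA probes labelled with fluorescein and Texas red; % of control where 0% means no effect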
Target sequence (P11308 whole entry, looked up, the tested form may be a part): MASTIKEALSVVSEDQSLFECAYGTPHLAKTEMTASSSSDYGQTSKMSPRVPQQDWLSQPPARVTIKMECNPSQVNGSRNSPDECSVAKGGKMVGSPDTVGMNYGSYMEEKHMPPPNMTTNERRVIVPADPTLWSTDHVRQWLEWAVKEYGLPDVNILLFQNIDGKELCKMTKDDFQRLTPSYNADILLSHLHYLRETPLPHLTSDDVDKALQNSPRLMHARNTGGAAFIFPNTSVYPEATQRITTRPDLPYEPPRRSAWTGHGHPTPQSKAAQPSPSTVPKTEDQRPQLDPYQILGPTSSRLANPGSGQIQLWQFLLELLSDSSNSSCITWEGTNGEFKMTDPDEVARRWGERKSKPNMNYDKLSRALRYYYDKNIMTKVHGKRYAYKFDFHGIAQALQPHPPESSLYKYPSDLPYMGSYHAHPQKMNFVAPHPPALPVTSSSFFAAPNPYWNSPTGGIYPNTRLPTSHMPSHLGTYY
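His-tagged ERG Ets domain (1 uM in the protein solution; 300mM KCl, 50mM Tris-HCl, 1mM EDTA, 1mM DTT, pH 7.5) received compound, then a probe mix of 5 nM fluorescein-DNA and 100nM Texas-615-DNA. Fluorescence polarization was read for both dyes.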
GoLoco inh red: qHTS Assay for Inhibitors of RGS12 GoLoco Motif Activity (Red Fluorophore); Guanine nucleotide-binding protein G(i) subunit alpha-1 (Homo sapiens), P63096; Gai1:RGS12 GoLoco peptide FP, rhodamine, 10 min; Potency, µM (top dose mostly 61.6 µM), for inactives: at the top dose activity, negative = inhibition, usual class: inhibitors; 230,000 compounds, 0.44% hits; AID 880, 2007; active means well fitted inhibition curve with a large enough effect, not every such curve was filed as active; inactive means no such curve, though single readings can be large or run the other way; further: on the % scale 0 is the no-effect control and ±100 the full control effect; nearly all actives have a fitted effect of over 30% in size
TR SRC2 fluor cs: Total Fluorescence Counterscreen for Inhibitors of the Interaction of Thyroid Hormone Receptor and Steroid Receptor Coregulator 2. TRb/SRC2 Texas Red total fluorescence interference. Potency, µM (doses to about 106 µM), for inactives: top-dose fluorescence change, negative = quenching. 280,000 compounds, 0.29% hits; active means well fitted curve in either direction with a large enough effect; inconclusive means small, poorly fitted or top-dose-only effect; further: on the % scale 0 is the no-effect control and ±100 the full control effect
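Flags fluorescent or light-absorbing compounds by total fluorescence, S + 2P, at 555 nm excitation and 632 nm emission. Mixture: 20 nM Texas Red SRC2 peptide, 0.6 uM human TRb LBD, 1 uM T3, 5% DMSO; compound exposure 5 h at ambient temperature.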
TRb-SRC2 inh: qHTS for Inhibitors of the Interaction of Thyroid Hormone Receptor and Steroid Receptor Coregulator 2 | Thyroid hormone receptor beta (Homo sapiens), P10828 | TRbeta-SRC2 peptide binding, fluorescence polarization; receptor liganded with 1 µM T3 | Potency, µM (top dose mostly 106 µM), for the others: at the top dose activity change, negative = inhibition, most hits filed as inhibitors | 280,000 compounds, 0.065% hits; active means well fitted inhibition curve with a large enough effect; inconclusive means small, poorly fitted or top-dose-only effect, or effect the other way;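 further: plate controls were bound peptide for no effect and peptide without receptor for full effect; nearly all actives have a fitted effect of over 50% in size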
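Each compound concentration gave % activity, normalized to unbound and bound Texas Red SRC2 controls, from polarization read after 5 hr ambient incubation with T3-loaded human TRb LBD.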
Numbers without * were called inactive; ! = not confirmed by another sample; [ ] = remark or other dose. Potency means the concentration at half of the fitted maximal effect.

Screening C[Si](C)(c1ccc(C(=O)O)cc1)c1ccc(C(=O)O)cc1 returned GoLoco inh red 0%[14.2 µM].
Screening C[C@]12C=CC(=O)N[C@@H]1CC[C@@H]1C2CC[C@]2(C)C(C(=O)Nc3cc(C(F)(F)F)ccc3C(F)(F)F)CC[C@@H]12 (some centres undefined) returned GoLoco inh red 13%, TR SRC2 fluor cs -1% and TRb-SRC2 inh -1%.
CCCCC(CC)COP(=O)(O)OCC(CC)CCCC (centres undefined) was read as TR SRC2 fluor cs 0%[201 µM] and TRb-SRC2 inh 2%[201 µM].
NCCNC(=S)S was read as GoLoco inh red -8%[14.2 µM].
For Nc1c(C(=O)Nc2nc3ccccc3s2)sc2nc(-c3cccs3)ccc12 the results were ERG-DNA inh 2%, GoLoco inh red 56%, TR SRC2 fluor cs 32µM*[quencher] and TRb-SRC2 inh inconclusive.
CCCCNS(=O)(=O)c1ccccc1 was read as TR SRC2 fluor cs -3%[201 µM] and TRb-SRC2 inh -3%[201 µM].
CC1(C)CC(N2CCN(Cc3ccccc3)CC2)=CC(=[N+]2CCCCC2)C1 was read as ERG-DNA inh -5%, GoLoco inh red 25µM*, TR SRC2 fluor cs -2% and TRb-SRC2 inh -5%.
`N#Cc1cc(-c2ccccc2)nn1-c1ccccc1` gave ERG-DNA inh 4%, GoLoco inh red 13µM*, TR SRC2 fluor cs -2% and TRb-SRC2 inh -12%.
CCCCOc1ccccc1C1C(C(N)=O)=C(C)Nc2nnnn21 (centres undefined) was read as ERG-DNA inh -3%, GoLoco inh red -1%, TR SRC2 fluor cs -1% and TRb-SRC2 inh -17%.
For CN1[C@@H]2CC[C@@H]1CC(OC(=O)[C@H](CO)c1ccccc1)C2 (some centres undefined) the results were GoLoco inh red -2%, TR SRC2 fluor cs -5% and TRb-SRC2 inh -5%.
For O=C(N/N=C/c1ccc(F)cc1)c1cc(-c2ccco2)nc2ccccc12 the results were ERG-DNA inh -5%, GoLoco inh red 9%, TR SRC2 fluor cs 32µM*[quencher] and TRb-SRC2 inh 3%.
`COC(=O)C1CSc2[nH]c(=O)sc2C1c1ccc(O)c(OC)c1` (centres undefined) gave ERG-DNA inh 10%, GoLoco inh red 20µM*, TR SRC2 fluor cs 0% and TRb-SRC2 inh 7%.
Screening O=C(NC1CCCCCC1)c1ccc2c(c1)sc1nc(-c3ccc(F)cc3)cn12 returned ERG-DNA inh -2%, TR SRC2 fluor cs 1µM*[quencher] and TRb-SRC2 inh -12%.
For O=C(Oc1ccccc1)N1CCC2(CC1)CCN(c1ccncc1)CC2 the results were GoLoco inh red 2.8µM*.
CCC(/C=C1\Sc2ccc(OC)cc2N1CC)=C\c1sc2ccc(OC)cc2[n+]1CCCS(=O)(=O)[O-] was read as ERG-DNA inh 135%, GoLoco inh red -188%, TR SRC2 fluor cs 40µM*[fluorescent] and TRb-SRC2 inh inconclusive.
For Cc1ccc(-c2nnc(SCC(=O)NCC3CCCO3)n2C)cc1 (centres undefined) the results were ERG-DNA inh -3%, GoLoco inh red 11%, TR SRC2 fluor cs -1% and TRb-SRC2 inh -3%.
NCCC[C@@H](CC(=O)N[C@@H]1CCNC[C@H]1C(=O)N[C@H](CC(=O)N[C@@H](CCC(=O)O)CC(=O)O)Cc1c[nH]c2ccccc12)NC(=O)C[C@H](Cc1c[nH]c2ccccc12)NC(=O)[C@@H]1CCCC[C@H]1N was read as GoLoco inh red -1%, TR SRC2 fluor cs -2% and TRb-SRC2 inh -4%.
`Oc1ccc(NCc2ccccc2OCc2ccccc2)cc1` gave ERG-DNA inh inconclusive, GoLoco inh red -12%, TR SRC2 fluor cs 50µM*![fluorescent] and TRb-SRC2 inh 35µM*.
O=[N+]([O-])c1ccc(Cl)c(CNc2ncnc3c2ncn3[C@@H]2CCCCO2)c1 was read as GoLoco inh red 5%[14.2 µM].
COc1ccc(NC(=O)Cn2c(=O)c3ccccc3n3nncc23)cc1Cl was read as ERG-DNA inh -1%, TR SRC2 fluor cs 0% and TRb-SRC2 inh -2%.
For O=S(=O)(O)c1ccc(NN(c2c(O)ccc3ccccc23)S(=O)(=O)O)cc1 the results were GoLoco inh red 34%[14.2 µM].
`CC(C)CNC(=S)NNC(=O)c1csc2c1CCCC2` gave ERG-DNA inh 0%, GoLoco inh red 4%, TR SRC2 fluor cs -2% and TRb-SRC2 inh 5%.
`Cc1c(N(C)CS(=O)(=O)O)c(=O)n(-c2ccccc2)n1C` gave ERG-DNA inh -9%, GoLoco inh red 28µM*!, TR SRC2 fluor cs 2% and TRb-SRC2 inh -13%.
For CCc1nn2c(-c3ccccc3OC)ccnc2c1-c1ccc(F)cc1 the results were ERG-DNA inh 0%, TR SRC2 fluor cs 8.9µM*[quencher] and TRb-SRC2 inh -9%.
COc1ccc(Cl)cc1NC(=O)CN1C(=O)C(C)(C)c2cc(S(=O)(=O)N3CCCCC3)ccc21 was read as ERG-DNA inh -6%, TR SRC2 fluor cs -15% and TRb-SRC2 inh 4%.
